Unmarked numbers belong to inactive results. Results filed as inconclusive are left out. Active and inactive are the calls of the source. Unless noted, the call rests on the fitted dose curve; in most records, active means well fitted curve in the direction sought with a large enough effect; inconclusive means small, poorly fitted or top-dose-only effect, or another doubt; inactive means no such curve, though single readings can be large; an effect the other way counts as inactive or inconclusive.

Assay [1] can be described thus: Cell Viability - Jurkat (AID 426;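 active means dose-dependent loss of cell ATP signal giving a full or clear fitted curve, ranked by lower potency value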;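 further: potency means the concentration at half of the fitted maximal effect; cells exposed to compound for 40 hours at 37 °C before ATP read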). The following applies: qHTS. The gist of the method:
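Cytotoxicity taken as drop in cellular ATP (CellTiter-Glo luminescence, 20 min room temperature) after 40 hr, 37C treatment of 5000 Jurkat Clone E6-1 cells per well; concentration-response fitted with Hill equation for AC50.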
(Quantitative high-throughput screening tests each substance at several concentrations.)

Assay [2] in a line: Cell Viability - LYMP1-003 - Assay at 24 hr (AID 963).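 Further: plate controls were DMSO only for no effect and tetraoctylammonium bromide positive control for full effect.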 The essentials:
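Concentration-response qHTS: ATP loss measured by CellTiter-Glo luminescence after 24 h compound exposure at 37 C. Cells were LYMP1-003 human lymphoblastoid, 2500 per well. AC50 derived via standard Hill equation modeling.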

The nature of assay [3]: Cell Viability - LYMP2-023 (AID 975).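 Further: cells exposed to compound for 24 hours at 37 °C; nearly all actives have a fitted effect of over 55% in size.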 Further: potency means the concentration at half of the fitted maximal effect.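 On activity change, negative = cytotoxicity: cellular ATP measured by luciferase luminescence as viability proxy; plate controls were DMSO only for no effect and 92 µM tetraoctylammonium bromide control for full effect.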 The gist of the method: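 Intracellular ATP, read by CellTiter-Glo luminescence, reports viability after 24 hr compound exposure at 37 C. 2500 lymphoblastoid cells/well (LYMP2-023) seeded 5 hr beforehand; Hill fits give AC50; positive control tetraoctylammonium bromide.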
Assay [4] in a line: Cell Viability - LYMP2-025 (AID 976).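 Further: plate controls were DMSO only for no effect and tetraoctylammonium bromide control for full effect.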 The gist of the method:
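Cytotoxicity read as loss of intracellular ATP (luciferase luminescence) after 24 h compound treatment at 37 C. Uses LYMP2-025 lymphoblastoid cells in 1536-well format; Hill-equation modelling gives AC50; tetraoctylammonium bromide as positive control.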

Assay [5] in a line: Cell Viability - LYMP2-006 (AID 978).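 Further: cells exposed to compound for 24 hours; nearly all actives have a fitted effect of over 60% in size.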 Further: potency means the concentration at half of the fitted maximal effect. On activity change, negative = cytotoxicity: on the % scale 0 is the no-effect control and ±100 the full control effect. The gist of the method: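 Cells are seeded at 2500 per well and rested 5 hr at 37 C. Compounds are added across a concentration series for 24 hr at 37 C, after which ATP is quantified by luciferase luminescence.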
Assay [6] in a line: Cell Viability - LYMP2-008 (AID 980). Further: on the % scale 0 is the no-effect control and ±100 the full control effect; nearly all actives have a fitted effect of over 60% in size. The essentials:
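Cytotoxicity determined from ATP-dependent luciferase luminescence (CellTiter-Glo) following 24 h compound exposure of human lymphoblastoid LYMP2-008 cells at 37 C. Concentration-response data fitted to the Hill equation to give AC50.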

Assay [7] is described as follows: Cell Viability - LYMP2-026 (AID 989). Further: nearly all actives have a fitted effect of over 50% in size. Further: potency means the concentration at half of the fitted maximal effect. The gist of the method:
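Cytotoxicity read as ATP-dependent luminescence (CellTiter-Glo, 30 min room temperature) after 24 h compound treatment at 37 C. LYMP2-026 lymphoblastoid line seeded at 2500 cells/well; AC50 derived by standard Hill equation.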

Assay [8] deals with Estrogen receptor (Homo sapiens) (UniProt P03372). The assay is described as follows: qHTS assay for small molecule antagonists of estrogen receptor alpha signaling (AID 588513; active means well fitted curve in the direction sought with a large enough effect in the signal ratio, with a control signal flat, not every such curve was filed as active; the % refers to the signal ratio; further: on the % scale 0 is the no-effect control and ±100 the full control effect). The gist of the method: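 Fluorescence from CCF4 substrate after 2 h at room temperature gave reporter activity; cells had been exposed to compound and 0.5nM 17-beta-estradiol for 18 h at 37 C. Hill-equation fitting yielded IC50 and maximal response.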

The target is the same in assay [9]. The assay is described as follows: qHTS assay for small molecule agonists of estrogen receptor alpha signaling (AID 588514; calls by dose curve;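 further: 0% = vehicle only and 100% = reference agonist; nearly all actives have a fitted effect of over 70% in size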). The essentials:
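EC50 and efficacy came from Hill fits of beta-lactamase reporter signal (CCF4 dye, 2 h at room temperature) scaled between DMSO and 20 nM 17-beta-estradiol. Agonist mode: HEK293 ER-alpha-UAS-bla cells in charcoal/dextran-stripped serum medium, 18 h compound exposure at 37 C.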

The target in assay [10] is Peroxisome proliferator-activated receptor gamma (Homo sapiens) (UniProt P37231). Briefly: qHTS assay for small molecule agonists of peroxisome proliferator-activated receptor gamma signaling (AID 588536; active means well fitted curve in the direction sought with a large enough effect in the signal ratio, with a control signal flat, not every such curve was filed as active; the % refers to the signal ratio;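 further: 0% = DMSO basal wells and 100% = rosiglitazone at 2 µM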). The essentials:
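This is an agonist-mode beta-lactamase reporter assay in HEK293 PPAR-gamma-UAS-bla cells with 1% charcoal/dextran FBS. Compound titrations ran 16 h at 37 C before CCF4 detection. EC50 and efficacy are Hill fits scaled to 2 uM rosiglitazone (100%) and DMSO basal.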

The nature of assay [11]: qHTS assay for small molecule antagonists of the retinoid-related orphan receptor gamma (ROR-gamma) signaling pathway - cell viability counter screen (AID 720652; active means well fitted curve in the direction sought with a large enough effect in the repeat runs; an effect the other way counts as inactive or inconclusive;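 further: CHO reporter cells with doxycycline-induced ROR-gamma expression; compound exposure lasted 16 hr before ATP read; on the % scale 0 is the no-effect control and ±100 the full control effect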). The gist of the method:
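Cytotoxicity counter screen: intracellular ATP (CellTiter-Glo luminescence) measured in the doxycycline-induced CHO RORE-luciferase reporter line after 16 hr compound exposure at 37 C, 5% CO2.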

Assay [12] is described as follows: Cell Viability - NIH 3T3 (AID 541).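 Further: cells exposed to compound for 40 hours; nearly all actives have a fitted effect of over 25% in size.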 Further: potency means the concentration at half of the fitted maximal effect.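 On activity change, negative = cytotoxicity: plate controls were DMSO alone for no effect and tamoxifen positive control for full effect.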 Particulars: NIH 3T3 cell viability, qHTS; activity change, negative = cytotoxicity: at 92.2 µM (top of the series). The essentials:
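Intracellular ATP (CellTiter-Glo luminescence, 20 min at room temperature) measured after 40 hr compound exposure at 37 °C of 1000 NIH 3T3 mouse fibroblasts/well in complete medium; AC50 derived by Hill-equation modelling of qHTS concentration-response curves.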

The nature of assay [13]: Cellular Toxicity (caspase-3) SK-N-SH (AID 661).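 Further: cells exposed to compound for 16 hours; 0% = DMSO basal and 100% = 10 µM staurosporine.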 The essentials: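 Caspase 3/7 activation was read by luminogenic substrate cleavage after 16 hour treatment of SK-N-SH cells. Signal was scaled between DMSO and 10 uM staurosporine, and concentration-response data were fitted with the Hill equation for AC50.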
Assay [14] in a line: Cell Viability - LYMP1-002 - Assay at 40 hr (AID 994).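 Further: 0% = DMSO only and full inhibition = 92 µM tetraoctylammonium bromide; nearly all actives have a fitted effect of over 60% in size.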 The essentials: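 Cytotoxicity was read as loss of cellular ATP (CellTiter-Glo luminescence) after 40 hr compound exposure at 37 C of 2500 LYMP1-002 lymphoblastoid cells per well. Concentration-response data were fitted with the standard Hill equation to give AC50.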
Assay [15] has as its target Glucocorticoid receptor (Homo sapiens) (UniProt P04150). Briefly: qHTS assay for small molecule antagonists of glucocorticoid receptor signaling (AID 588533; active means well fitted inhibition curve with a large enough effect in the signal ratio, with a control signal flat, not every such curve was filed as active; the % refers to the signal ratio;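 further: cells stimulated with 2 nM dexamethasone as agonist; on the % scale 0 is the no-effect control and ±100 the full control effect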). The gist of the method:
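Antagonist-mode qHTS: compound titrations added to GRE-bla HeLa cells, then dexamethasone 2 nM final; 18 h, 37 C. CCF4 FRET fluorescence normalized to dexamethasone and DMSO; IC50 from Hill fit.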

Assay [16] can be described thus: Cell Viability - Mesenchymal (AID 546).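 Further: cells exposed to compound for 40 hours before reading; 0% = DMSO only and -100% = 100 µM tamoxifen.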 The following applies: mesenchymal cells viability, qHTS; activity change, negative = cytotoxicity: at 91.7 µM (top of the series). The gist of the method:
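In this qHTS cytotoxicity format, glomerulus-derived human mesenchymal kidney cells received compound for 40 hr, then luciferase-based ATP quantitation. Concentration-response data were fitted with the Hill equation.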

Chain of Glucocorticoid receptor (Homo sapiens) (P04150 whole entry, looked up): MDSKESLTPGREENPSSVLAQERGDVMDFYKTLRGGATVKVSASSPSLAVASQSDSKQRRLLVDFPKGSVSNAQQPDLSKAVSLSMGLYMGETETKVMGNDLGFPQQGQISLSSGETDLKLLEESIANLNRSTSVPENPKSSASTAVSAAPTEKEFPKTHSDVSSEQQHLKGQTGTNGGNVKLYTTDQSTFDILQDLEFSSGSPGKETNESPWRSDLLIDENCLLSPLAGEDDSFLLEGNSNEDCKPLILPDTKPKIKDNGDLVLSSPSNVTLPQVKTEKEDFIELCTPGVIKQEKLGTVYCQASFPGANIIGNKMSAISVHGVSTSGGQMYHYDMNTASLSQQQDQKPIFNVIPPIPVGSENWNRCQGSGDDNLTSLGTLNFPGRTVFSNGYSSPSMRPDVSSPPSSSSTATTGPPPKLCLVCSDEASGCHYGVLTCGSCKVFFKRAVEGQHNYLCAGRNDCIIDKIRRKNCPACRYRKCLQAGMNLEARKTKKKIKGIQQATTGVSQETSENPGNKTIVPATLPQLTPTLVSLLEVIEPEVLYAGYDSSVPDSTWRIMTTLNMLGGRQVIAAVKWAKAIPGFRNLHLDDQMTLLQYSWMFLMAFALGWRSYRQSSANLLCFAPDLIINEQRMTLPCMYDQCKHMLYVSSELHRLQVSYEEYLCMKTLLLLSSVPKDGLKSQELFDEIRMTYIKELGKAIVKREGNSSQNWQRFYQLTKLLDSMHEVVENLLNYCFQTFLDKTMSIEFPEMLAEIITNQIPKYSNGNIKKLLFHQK
Chain of Peroxisome proliferator-activated receptor gamma (Homo sapiens) (P37231 whole entry, looked up): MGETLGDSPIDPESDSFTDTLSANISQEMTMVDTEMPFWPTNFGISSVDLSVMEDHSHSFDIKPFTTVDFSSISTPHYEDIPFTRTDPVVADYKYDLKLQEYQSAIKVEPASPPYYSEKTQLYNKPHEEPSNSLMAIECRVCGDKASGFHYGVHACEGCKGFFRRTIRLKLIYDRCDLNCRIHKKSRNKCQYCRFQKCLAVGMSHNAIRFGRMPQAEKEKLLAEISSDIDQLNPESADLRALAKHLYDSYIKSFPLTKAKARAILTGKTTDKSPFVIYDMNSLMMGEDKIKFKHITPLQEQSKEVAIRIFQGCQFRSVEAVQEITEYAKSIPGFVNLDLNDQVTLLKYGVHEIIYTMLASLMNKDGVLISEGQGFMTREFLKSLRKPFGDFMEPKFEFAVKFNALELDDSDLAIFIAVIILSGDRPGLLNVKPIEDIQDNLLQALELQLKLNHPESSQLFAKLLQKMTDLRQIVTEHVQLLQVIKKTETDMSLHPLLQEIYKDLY
Chain of Estrogen receptor (Homo sapiens) (P03372 whole entry, looked up): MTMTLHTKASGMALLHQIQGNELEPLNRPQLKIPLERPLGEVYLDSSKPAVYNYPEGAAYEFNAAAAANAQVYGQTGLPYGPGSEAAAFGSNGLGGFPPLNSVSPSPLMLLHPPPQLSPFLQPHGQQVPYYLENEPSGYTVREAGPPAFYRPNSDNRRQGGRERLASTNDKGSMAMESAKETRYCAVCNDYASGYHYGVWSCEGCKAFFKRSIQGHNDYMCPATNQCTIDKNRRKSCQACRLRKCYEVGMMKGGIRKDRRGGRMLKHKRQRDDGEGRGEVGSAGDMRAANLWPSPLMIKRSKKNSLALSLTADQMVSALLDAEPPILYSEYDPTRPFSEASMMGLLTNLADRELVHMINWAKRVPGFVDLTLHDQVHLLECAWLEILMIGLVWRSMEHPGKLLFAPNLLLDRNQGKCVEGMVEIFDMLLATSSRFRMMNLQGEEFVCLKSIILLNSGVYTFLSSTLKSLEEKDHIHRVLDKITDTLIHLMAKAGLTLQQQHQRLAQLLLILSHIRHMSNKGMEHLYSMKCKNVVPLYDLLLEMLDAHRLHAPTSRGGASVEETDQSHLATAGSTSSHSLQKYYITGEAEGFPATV

As to `S=C(NC1CCCCC1)NC1CCCCC1`, in assay [1], the Potency is over 92 µM. Besides, the Potency entry in assay [2], in [3], in assay [4], in [5], in assay [6] and in assay [7] was “inactive” each time. In addition, the Potency result in [9] and in assay [11] was “inactive” each time. In addition, the outcome in assay [8] and in [10] was inactive.

Take `C=CC1CO1` (stereo not given): the Potency in assay [1] is over 92 µM. For the same compound, in assay [12], the activity change, negative = cytotoxicity is -8.56%. Besides, the result in assay [13] and in [10] was inactive. For the same compound, the Potency entry in [2], in assay [3], in assay [14], in assay [15] and in [11] was “inactive” in each case.

With `Cc1c(C(=O)O)c(O)cc2c1C(=O)c1c(O)c([C@H]3O[C@H](CO)[C@@H](O)[C@H](O)[C@H]3O)c(O)c(O)c1C2=O`, in assay [12], the activity change, negative = cytotoxicity was -80.4% (active). Besides, the call in [13], in assay [8] and in assay [10] was inactive. For the same compound, the Potency entry in assay [9] and in assay [15] was “inactive” in each case.

`Nc1ccc2c(c1)C(=O)c1ccccc1C2=O`: the Potency in assay [1] was 49.6 µM. Further, the Potency result in [2], in [3], in assay [4], in [5], in [14] and in assay [15] was “inactive” throughout. In addition, the call in assay [8] and in [10] was inactive.

On to `O=C1OC(=O)c2ccccc21`, for which the Potency result in [16], in assay [2], in [3], in assay [4], in assay [6] and in assay [14] was “inactive” in each case. Moreover, the Potency result in assay [9] and in assay [15] was “inactive” in each case. The compound was called inactive in assay [13], in assay [8] and in assay [10].

For the compound `O=[N+]([O-])c1cccc(I)c1`, the Potency in assay [1] is over 92 µM. In assay [12], the activity change, negative = cytotoxicity was -7.89%. Moreover, the Potency entry in assay [3], in [5], in assay [6], in [7], in assay [14] and in assay [9] was “inactive” in each case. Further, the Potency result in assay [15] and in [11] was “inactive” throughout. For the same compound, the compound was classed as inactive in assay [8] and in assay [10].

`CCCCC(CC)COP(=O)(OCC(CC)CCCC)OCC(CC)CCCC` (stereo not given): the Potency result in assay [16], in assay [2], in [3], in [4], in [5] and in [15] was “inactive” each time. Further, the Potency entry in assay [11] is “inactive”. Further, the compound was called inactive in assay [13] and in assay [10].

For `Nc1ccc(N)c(Cl)c1`, the Potency in assay [12] was 31.6 µM (active). Moreover, the Potency entry in assay [16], in assay [3], in assay [5], in [9] and in assay [11] was “inactive” in each case. In assay [13], the result was inactive.

`Nc1cnn([C@@H]2O[C@H](CO)[C@@H](O)[C@H]2O)c(=O)n1`: the activity change, negative = cytotoxicity in [12] was 4.75%. Further, the Potency result in assay [16], in assay [2], in [3], in [4], in assay [6] and in assay [9] was “inactive” throughout. Further, the Potency entry in assay [15] and in [11] was “inactive” in each case. Moreover, the outcome in assay [8] and in [10] was inactive.

Turning to `CCCCOC(=O)COc1ccc(Cl)cc1Cl`, the Potency in assay [1] is over 92 µM. Besides, in assay [12], the activity change, negative = cytotoxicity is 1.3%. In addition, the Potency entry in assay [16], in assay [2], in assay [3], in assay [4], in [6] and in [7] was “inactive” in each case. Also, the Potency entry in [11] was “inactive”. Moreover, the compound was classed as inactive in assay [10].

With `O=C=Nc1ccc(Cl)c(Cl)c1`, the activity change, negative = cytotoxicity in [12] was -122% (active). Further, the compound was called inactive in assay [8]. Moreover, in assay [9], the Potency entry was “inactive”.

Consider `Nc1cc([N+](=O)[O-])ccc1O`, for which the Potency in [1] was over 92 µM. The Potency entry in assay [16], in [6], in assay [7], in [15] and in [11] was “inactive” in each case. The outcome in [13] and in [10] was inactive.

On to `O=C(O)c1ccc([N+](=O)[O-])cc1`, for which, in assay [12], the activity change, negative = cytotoxicity was 3.22%. Moreover, the Potency result in assay [16], in assay [2], in assay [3], in assay [4], in assay [5] and in assay [6] was “inactive” throughout. For the same compound, the Potency result in [15] and in assay [11] was “inactive” in each case. The compound was called inactive in assay [13].

As for `C/C=C/C=C/C=O`, the Potency was 29.4 µM (active) in assay [1], 50.1 µM (active) in [3], 39.8 µM (active) in [5] and 39.8 µM (active) in [7]. In addition, in assay [12], the activity change, negative = cytotoxicity was -142% (active). Also, the Potency entry in [16], in [14] and in [9] was “inactive” throughout. The result in [8] was inactive.
